DT40 TDP1 CPT – growth inhibition of DT40 Tdp1-/-;hTDP1 cells with camptothecin (screen for TDP1 inhibitors). chicken DT40 Tdp1-/-;hTDP1 cells + 20 nM CPT, ATP luminescence, 48 h. Potency, µM (highest dose often 46.2 µM), inactives show at the highest dose activity change, negative = growth inhibition, hits mostly inhibitors. 420,000 compounds, 12% hits; note: potency is the fitted concentration of half-maximal effect; nearly all actives have a fitted effect of over 55% in size
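Chicken DT40 Tdp1-/- cells complemented with human TDP1, 400 cells/well, exposed to compounds plus 20 nM camptothecin for at least 48 h at 37 C; viability read as ATP content by CellTiter-Glo luminescence.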
HT1080 IDH1KD tx – kills HT-1080 cells with IDH1 knockdown | HT-1080 IDH1 knockdown viability, ATP luminescence, 48 h | Potency, µM (doses to about 46.1 µM), inactives show at the highest dose activity, negative = toxicity, actives largely listed as cytotoxic | 360,000 compounds, 2% hits;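 note: potency is the fitted concentration of half-maximal effect; 0% = DMSO wells and -100% = cell-free medium wells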
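Viability of IDH1-knockdown HT-1080 fibrosarcoma cells was assessed by CellTiter-Glo after 48 h at 37 °C with titrated compound; concentration-effect curves were classified by fit quality and response size.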
HT1080NT lethal – kills 2HG-producing HT-1080-NT fibrosarcoma cells | HT-1080-NT fibrosarcoma viability, CellTiter-Glo ATP luminescence, 48 h | Potency, µM (doses to about 46.1 µM), for the others: at the top dose activity, negative = less viability, most hits filed as cytotoxic | 360,000 compounds, 1.6% hits | AID 686970;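 note: NT is the 2HG producing partner of a matched IDH1 knockdown line; potency is the fitted concentration of half-maximal effect; 0% = DMSO-treated cells and -100% = media-only wells without cells; nearly all actives have a fitted effect of over 55% in size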
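Viability of the 2HG-overproducing fibrosarcoma line after 48 hours of compound exposure at 37 degrees C was determined by luminescence with CellTiter-Glo, and concentration-effect curves were then fitted and categorized.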
ELG1 repair inh – inhibitors of ELG1-dependent DNA repair in HEK293T cells; 330,000 compounds, 2.3% hits; HEK293T ELG1-luciferase reporter, luminescence, 16 h; DNA damage induced by 5-fluorouridine; Potency, µM (series often up to 46.1 µM), for the others: top-dose activity change, negative = inhibition, most hits filed as inhibitors; note: potency is the fitted concentration of half-maximal effect; nearly all actives have a fitted effect of over 55% in size
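Step one: seed 2,000 cells per well. Step two: pin-transfer compound or DMSO alongside 5-fluorouridine. Step three: incubate 16 hr, 37 °C, 5% CO2. Step four: add ONE-Glo, wait 30 min, read luminescence.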
IL-1B inflam inh – inflammasome signaling inhibition, IL-1 beta readout; THP-1 LPS/ATP IL-1B secretion, AlphaLISA, 16 h; hits give low values; activity change, % at 57.5 µM; 360,000 compounds, 4.7% hits; AID 743279; in the data active = activity change below about -50%; inconclusive = mostly about -30% to -49%
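THP-1 cells pretreated 1 hr with compounds (up to 57.5 uM final), then stimulated with LPS (250 ng/mL final) plus ATP (1.25 mM final); secreted IL-1B measured by AlphaLISA after 16 hr, decreased signal indicating inhibition.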
TDP1 cell noCPT – qHTS for Inhibitors of human tyrosyl-DNA phosphodiesterase 1 (TDP1): qHTS in cells in absence of CPT. 420,000 compounds, 15% hits. Potency, µM (doses to about 46.2 µM), inactives show at the top dose activity change, negative = growth inhibition, hits mostly inhibitors. DT40 Tdp1-/- hTDP1 cells, no CPT, ATP luminescence, 48 h. AID 686978, 2013; note: potency is the fitted concentration of half-maximal effect; nearly all actives have a fitted effect of over 55% in size
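Luminescent ATP content (CellTiter-Glo) served as the growth readout. Knockout chicken DT40 cells expressing human TDP1 were exposed to compounds without camptothecin for a minimum 48 hr at 37 °C.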
* marks the source's active call; other numbers are inactive results; [ ] = another dose, or the depositor's remark. Only some compounds are listed: those with a hit (about 19% of all), similar ones and a draw of the others. Unless noted, calls come from the whole dose curve; as a rule, active = well fitted curve in the direction sought with a large enough effect; inconclusive = small, poorly fitted or top-dose-only effect, or another doubt; inactive = no such curve, though single readings can be large; an effect the other way counts as inactive or inconclusive. Unless noted, % is set by controls: 0 for no effect and ±100 for the full control effect.

What do the screens show for `CCCCNc1n[n+](C)c(-c2cccc(C)c2)s1`?
ELG1 repair inh: 22%

What do the screens show for `COc1cccc(CNc2ccc(S(=O)(=O)N3CCCC3)cn2)c1`?
DT40 TDP1 CPT: inconclusive; HT1080 IDH1KD tx: -7%; HT1080NT lethal: 2%; ELG1 repair inh: -18%; IL-1B inflam inh: 8; TDP1 cell noCPT: inconclusive

How did Cc1cccc(NC(=O)Cn2c(=O)n(Cc3ccccc3)c(=O)c3oc4ccccc4c32)c1C do in these assays?
DT40 TDP1 CPT: 4.6µM*; TDP1 cell noCPT: 3.3µM*

How did COc1ccc2[nH]c(C)c(CCN(Cc3cccs3)C(=S)Nc3ccc(F)cc3)c2c1 do in these assays?
DT40 TDP1 CPT: inconclusive; HT1080 IDH1KD tx: -2%; HT1080NT lethal: -9%; ELG1 repair inh: -29%; IL-1B inflam inh: -28; TDP1 cell noCPT: inconclusive

How did COc1ccc(N2CCN(C(=O)c3ccc(Cn4nc(C)c([N+](=O)[O-])c4C)o3)CC2)cc1 do in these assays?
DT40 TDP1 CPT: inconclusive; HT1080 IDH1KD tx: -19%; HT1080NT lethal: inconclusive; ELG1 repair inh: inconclusive; IL-1B inflam inh: -12; TDP1 cell noCPT: 13µM*

How did COc1ccc(CN2CCNC(=O)C2CC(=O)N(C)C2CCCCC2)cc1OC (stereo unspecified) do in these assays?
DT40 TDP1 CPT: 4%; HT1080 IDH1KD tx: 1%; HT1080NT lethal: 0%; IL-1B inflam inh: -10; TDP1 cell noCPT: 11%

Results for CCc1ccccc1NC(=O)Nc1ccc2snnc2c1 ?
DT40 TDP1 CPT: 18µM*; TDP1 cell noCPT: 21µM*

Results for CCc1nc2c(OCCC3CCCCC3)cccn2c1N(C)C(=O)COc1ccccc1 ?
DT40 TDP1 CPT: 16µM*; HT1080 IDH1KD tx: 14%; HT1080NT lethal: 4%; IL-1B inflam inh: 9; TDP1 cell noCPT: inconclusive

How did O=C(NCC1CCCO1)/C(=C/c1cn(-c2ccccc2)nc1-c1cccnc1)NC(=O)c1ccccc1 (stereo unspecified) do in these assays?
DT40 TDP1 CPT: inconclusive; HT1080 IDH1KD tx: -5%; HT1080NT lethal: -7%; ELG1 repair inh: 21µM*; IL-1B inflam inh: inconclusive; TDP1 cell noCPT: inconclusive

How did CCCc1cc(=O)[nH]c(SCC(=O)NC(=O)OCC)n1 do in these assays?
DT40 TDP1 CPT: -2%; HT1080 IDH1KD tx: 3%; HT1080NT lethal: 1%; ELG1 repair inh: 3%; IL-1B inflam inh: 9; TDP1 cell noCPT: 0%

Results for O=C(NC1CCN(Cc2ccccc2)CC1)c1cccc(S(=O)(=O)Nc2ccc(Br)cc2)c1 ?
DT40 TDP1 CPT: 21µM*; HT1080 IDH1KD tx: -19%; HT1080NT lethal: -19%; ELG1 repair inh: -12%; IL-1B inflam inh: inconclusive; TDP1 cell noCPT: inconclusive

Results for Cc1nnc(NC(=O)CSc2nc3c(c(=O)n2CCc2ccccc2)SC(C)C3)s1 (stereo unspecified) ?
DT40 TDP1 CPT: -21%; HT1080 IDH1KD tx: 5%; HT1080NT lethal: 4%; ELG1 repair inh: -5%; IL-1B inflam inh: 3; TDP1 cell noCPT: -16%

How did Cc1cc(NCCCn2ccnc2)n2nc(C)c(-c3ccc(Cl)cc3)c2n1 do in these assays?
DT40 TDP1 CPT: 16µM*; HT1080 IDH1KD tx: 11µM*; HT1080NT lethal: -26%[9.24 µM]; ELG1 repair inh: inconclusive; IL-1B inflam inh: -60*; TDP1 cell noCPT: 15µM*

Results for COc1ccc2c(c1)-c1c(ssc1=S)C(C)(C)N2C(=O)CSC1=NCCS1 ?
DT40 TDP1 CPT: inconclusive; HT1080 IDH1KD tx: -22%; HT1080NT lethal: -4%; ELG1 repair inh: inconclusive; IL-1B inflam inh: -21; TDP1 cell noCPT: 23µM*

How did C=CC[C@@H](Cc1ccc(F)cc1)C(=O)OC[C@@H]1CCCN1C(=O)[C@H](CC=C)CC(=O)NCCO do in these assays?
DT40 TDP1 CPT: inconclusive; HT1080 IDH1KD tx: 2%; HT1080NT lethal: 24%; ELG1 repair inh: 5%; IL-1B inflam inh: 6; TDP1 cell noCPT: inconclusive

What do the screens show for `O=C(COC(=O)c1cccc([N+](=O)[O-])c1)NC1CCCC1`?
DT40 TDP1 CPT: -3%; HT1080 IDH1KD tx: 0%; HT1080NT lethal: -1%; ELG1 repair inh: -3%; IL-1B inflam inh: -12; TDP1 cell noCPT: 9%

What do the screens show for `Cc1ccc(C2=NN(C(=O)c3ccco3)C(O)(C(F)(F)F)C2)cc1` (stereo unspecified)?
DT40 TDP1 CPT: inconclusive; HT1080 IDH1KD tx: -11%; HT1080NT lethal: 2%; ELG1 repair inh: -19%; IL-1B inflam inh: -66*; TDP1 cell noCPT: inconclusive

Results for CC(C)C[C@@H](CN)NC(=O)c1nc[nH]c1C(=O)N[C@@H](C)C(=O)CNC[C@H](C)NC(=O)c1nc[nH]c1C(=O)N[C@@H](C)C(=O)O ?
DT40 TDP1 CPT: -15%; HT1080 IDH1KD tx: 13%; HT1080NT lethal: 10%; IL-1B inflam inh: 18; TDP1 cell noCPT: -9%

Results for Cc1cccc(CNc2nc(-c3ccoc3)nc3ccccc23)c1 ?
DT40 TDP1 CPT: inconclusive; TDP1 cell noCPT: 21µM*

How did CCOC(=O)N1CCN(C(=O)COC(=O)CNC(=O)c2ccc(OCC)c(OCC)c2)CC1 do in these assays?
DT40 TDP1 CPT: -9%; HT1080 IDH1KD tx: 15%; HT1080NT lethal: 17%; ELG1 repair inh: 15%; IL-1B inflam inh: 0; TDP1 cell noCPT: -7%

What do the screens show for `Cc1nc2c(OCCOc3ccc(F)cc3)cccn2c1N(C)C(=O)CCC1CCCC1`?
DT40 TDP1 CPT: inconclusive; HT1080 IDH1KD tx: inconclusive; HT1080NT lethal: inconclusive; IL-1B inflam inh: -23; TDP1 cell noCPT: 15µM*

Results for COc1cc2cc(C(c3nnnn3C(C)(C)C)N3CCc4ccccc43)c(=O)[nH]c2cc1OC (stereo unspecified) ?
DT40 TDP1 CPT: -35%; HT1080 IDH1KD tx: -8%; HT1080NT lethal: -8%; ELG1 repair inh: -19%; IL-1B inflam inh: -13; TDP1 cell noCPT: 21µM*

Results for Cc1ccc(S(=O)(=O)c2nc(-c3ccccc3Cl)oc2N2CCCCCC2)cc1 ?
DT40 TDP1 CPT: 23µM*; TDP1 cell noCPT: 18µM*

How did COc1ccc(CCNc2ncnc3c2cnn3-c2ccc(C)c(Cl)c2)cc1 do in these assays?
DT40 TDP1 CPT: 21µM*; TDP1 cell noCPT: inconclusive

Results for CN(CCOC(=O)c1cccc(F)c1)Cc1ccccc1 ?
DT40 TDP1 CPT: -3%; HT1080 IDH1KD tx: 0%; HT1080NT lethal: 2%; ELG1 repair inh: -1%; IL-1B inflam inh: 7; TDP1 cell noCPT: inconclusive

How did Clc1cc(Br)ccc1OCCOCCN1CCCC1 do in these assays?
DT40 TDP1 CPT: inconclusive; HT1080 IDH1KD tx: -14%; HT1080NT lethal: 0%; ELG1 repair inh: -1%; IL-1B inflam inh: -91*; TDP1 cell noCPT: inconclusive

From PubChem BioAssay
